According to PubChem BioAssay AID1948 (National Center for Advancing Translational Sciences (NCATS), 2009):
The campaign covered roughly 110,000 compounds. About 20 (0.02%) were called active. Another 2% or so got no clear call; they are omitted. Calls follow the shape of the dose curve; as a rule, active = well fitted activation curve with a large enough effect; inconclusive = small, poorly fitted or top-dose-only effect; inactive = no such curve, though single readings can be large or run the other way. The entries come from a sample that favours actives as a whole.

test: qHTS Assay for Compounds that Induce Erasure of Genomic Imprints; settings: mouse ES Peg3-LacZ reporter, beta-gal luminescence, 40 h; series mostly up to 10.9 µM
Description: qHTS Assay for Compounds that Induce Erasure of Genomic Imprints NIH Chemical Genomics Center [NCGC] NIH Molecular Libraries Screening Centers Network [MLSCN] Assay Submitter (PI): JEFFRIES, SEAN, NCGC, University of Cambridge NCGC Peg3 Imprinting Assay Overview Genomic imprinting is the epigenetic process whereby genes are expressed in a parent of origin fashion. […] Unlike some forms of epigenetic silencing that can be overcome by overexpression of transcription factors, genomic imprinting stably represses the expression of one allele despite potentially high levels of expression from the other allele. […] During mouse embryonic day 11.5 imprints are erased in PGCs so that sex specific imprints can be reestablished during gametogenesis. Embryonic germ (EG) cells can be derived from developing PGCs at embryonic day 11.5 and these cells often lack genomic imprints. […] Embryonic stem (ES) cells are a cell type similar to EG cells in phenotype and transcriptional profile, yet ES cells maintain genomic imprints. This similarity between ES and EG cells prompted us to use ES cells to look for factors which could induce imprint erasure. To investigate the stability of genomic imprinting, ES cells were derived from mice with an insertion of a LacZ-Neomycin reporter construct in the Peg3 locus. Peg3 is an imprinted locus where gene expression is restricted to the paternal allele. […] Using LacZ expression we are able to monitor the state of the Peg3 imprint. In order to dissect the mechanisms involved in imprint erasure using a forward chemical genetics approach we developed a cell based phenotype assay using an endogenous silence imprinted locus. This assay utilizes maternally inherited Peg3LacZ-Neo ES cells by monitoring the LacZ expression from the normally silent Peg3 allele. To facilitate screening, high-density feeder-free ES cell culture has been optimized so that ES cells can be grown in 1536 for over four days without feeding or washes. The assay uses a luminescence based read out for LacZ activity and is a homogenous assay optimal for HTS.
NCGC Peg3 Imprinting Assay Protocol Summary ES cell lines were derived from blastocysts taken from Peg3LacZ-Neo x129 matings. Lines were sexed and genotyped for the Peg3LacZ-Neo allele. Female cells carrying the reporter allele were used in this study. Cells were derived on a layer of mouse embryonic fibroblasts and passaged multiple times before switching to feeder free culture. Cells were maintained feeder free on gelatin coated dishes in DMEM/F12 media supplemented with 15% FBS, 2mM L-glutamine, 100 units/ml penicillin, 100ug/ml streptomycin, 0.1mM MEM nonessential amino acids, 1mM sodium pyruvate, 0.1% sodium bicarbonate, 0.1mM 2-Mercaptoethanol, and 400 units/ml leukemia inhibitory factor (LIF) at 37C with 5% CO2. The assay was performed in 1536-well format. A single luminescence read was taken at the end of the assay and the data was normalized by plate to internal negative controls. Maximum efficacy and AC50 values were calculated from dose-response data using the standard Hill equation. 1536 well plates were filled with 0.5ul of 0.1% gelatin per well, spun down and incubated for at least 30 min at 37C. The ES cells were then trypsini Peg3 1536-well assay protocol: (1)Plate 0.5ul/well 0.1% gelatin in white tissue culture treated 1536-well plates, spin and incubate at 37C for at least 30 min. (2)Add 5ul/well (300 cells) of ES cell suspension from freshly trypsinized cells and incubate at 37C, 5% CO2 for 40 hours. (3)Add 5ul/well of freshly prepared BetaGlo solution and incubate at room temperature for 5 minutes. (4)Read luminescence on the ViewLux plate reader. Keywords Genomic Imprinting, Germ Cells, Embryonic Stem Cell, DNA Methylation, Peg3, qHTS, NIH roadmap, NCGC
Potency is read from the fitted curve at half-maximal effect.

Potency, active:
Cc1nc2cnc(Nc3ccccc3)nc2n(Cc2ccc(F)cc2)c1=O 3.16 µM

Potency, inactive:
Cc1ccccc1NC(=O)Cn1c(=O)n(CC2CCC(C(=O)NCCc3ccccc3)CC2)c(=O)c2ccccc21 (configuration not stated)
COc1ccccc1CNCc1ccc(C(=O)O)s1
CCc1nn(CC(=O)NCC(C)c2ccccc2)c(=O)c2cc3occc3n12 (configuration not stated)
CC1CCC2(CC1)N=C(c1ccccc1)C(=O)N2CC(=O)Nc1ccc(F)c(Cl)c1 (configuration not stated)
CCOc1cc(-c2nnc(SCC(=O)NC3CCCC3)nc2-c2ccc(OC)c(OCC)c2)ccc1OC
CCCOc1ccc(NC(=O)CC2C(=O)N(c3ccccc3)C(=O)N2Cc2ccco2)cc1 (configuration not stated)
CC(C)S(=O)(=O)c1oc(-c2ccc(F)cc2)nc1S(=O)(=O)c1ccc(F)cc1
CCOc1ccccc1NC(=O)CCS(=O)(=O)c1cccc2nsnc12
O=C(Nc1c(C(=O)N2CCN(c3ccc(F)cc3)CC2)oc2ccccc12)c1ccco1
COc1cc(OC)c(NC(=O)c2nc(-c3ccncc3)no2)cc1Cl
COc1ccc(Cl)cc1NC(=O)CSc1nc(-c2cccs2)cc(C(F)(F)F)n1
COc1ccccc1CNC(=O)NCc1noc2ccc(C)cc12
Cc1ccc(C(=O)COC(=O)C(Cc2c[nH]c3ccccc23)NC(=O)c2ccc(Br)cc2)cc1 (configuration not stated)
Cc1ccc(S(=O)(=O)N(CC(=O)Nc2ccc(Cl)cc2Cl)c2ccccc2C)cc1
CCN(c1ccc(Cl)cc1)S(=O)(=O)c1nnc(NC(=O)c2ccco2)s1
CCN1CCc2nc3sc(C(=O)Nc4ccccc4OC(F)(F)F)c(N)c3cc2C1
Cc1cccc(CC(=O)Nc2cccc(-c3cn4cccnc4n3)c2)c1
CCOC(=O)c1ccc(-c2ccc(/C=C(\C#N)C(=O)Nc3ccc(OCC)cc3)o2)cc1
Cc1ccc(-c2cn3c(n2)sc2cc(C(=O)NCc4cccs4)ccc23)c(C)c1
Cc1cc(NC(=O)c2cccc(Cl)c2)ccc1-c1cc2ccccc2oc1=O
Cc1c(-c2nsc(NC(=O)c3cccc(Cl)c3)n2)nnn1-c1ccccc1C(F)(F)F
COc1ccc2c(c1)C=C(C(=O)NCc1cc(Br)ccc1OC)CO2
COc1ccc(CN2C(=O)C(NC(=O)c3cccc(C)c3)(C(F)(F)F)N=C2c2ccccc2)cc1 (configuration not stated)
COc1ccc(OC)c(NC(=O)/C=C/c2ccc(C)o2)c1
CCOc1ccccc1NC(=O)CCn1cnnn1
CCCNc1ncnc2c1c(-c1ccccc1)cn2-c1ccc(OCC)cc1
COc1ccc(OC)c(CNC(=O)CN2C(=O)CCn3nc(-c4cn(C)c5ccccc45)cc32)c1
O=C(O)c1ccc2c(c1)N(Cc1ccc(F)cc1)C(=O)c1ccccc1S2=O (configuration not stated)
O=C(C1CCC(Cn2c(=O)c3sccc3n(Cc3ccccc3F)c2=O)CC1)N1CCCCC1 (configuration not stated)
COc1ccc(Cl)cc1S(=O)(=O)N1CCC(c2ccncc2)CC1
Cn1c(=O)c2c(nc(SCC(=O)Nc3ccc(F)cc3)n2Cc2ccccc2)n(C)c1=O
COc1cc(OC)cc(-c2nc3nc(C)c(CCC(=O)Nc4ccc(C)cc4)c(C)n3n2)c1
Cc1ccc(OCCSc2nc(C)c(Cc3ccccc3)c(=O)[nH]2)cc1
Cc1cc2c(cc1C)C(c1cccc(OC(C)C)c1)CC(=O)N2 (configuration not stated)
CC1CCN(S(=O)(=O)c2ccc3c(ccn3CCC(=O)NCc3ccc(N(C)C)cc3)c2)CC1
COc1cccc(CNCCSc2nnnn2C)c1OCc1ccccc1Cl
CCc1cccc(NC(=O)CSc2nccn2C)c1
CCCCNC(=O)CSc1nc2cc3c(cc2c(=O)n1CCCCCC(=O)NCc1ccc2c(c1)OCO2)OCO3
CCOC(=O)C1CCCN(C(=O)c2ccc3c(c2)sc2nc(-c4ccc(CC)cc4)cn23)C1 (configuration not stated)
Cc1ccccc1C(=O)Nc1sc2c(c1C(=O)N1CCC(C)CC1)CCCC2
O=C(NCCc1ccc(Cl)cc1)c1ccc2c(c1)N(Cc1ccc(F)cc1)C(=O)CS2
CCC(=O)N1CCc2cc(Br)cc(S(=O)(=O)CCC(=O)NCCc3ccc(OC)c(OC)c3)c21
CCCn1c(NCc2ccccc2F)nc2ccccc21
CC(=O)[C@H](C(c1ccccc1)N1CCOCC1)N1CCOCC1 (some centres not stated)
O=C(c1cccs1)c1cn(CCOc2ccc(Cl)cc2)c2ccccc12
COc1ccc(CCn2cc3c(c2-c2ccc(Br)cc2)c(=O)n(C)c(=O)n3C)cc1OC
C#CC(C)(CC)NC(=O)Cn1nnc(-c2ccc(OCc3c(F)cccc3Cl)cc2)n1 (configuration not stated)
CCC(=O)N1CCc2cc(S(=O)(=O)NC(C(=O)Nc3ccc(C(C)=O)cc3)C(C)C)ccc21 (configuration not stated)
CCOc1ccc(NC(=O)c2cc(S(=O)(=O)N3CCCC3)c[nH]2)cc1
Cc1nc2ccn(Cc3cccnc3)c(=O)c2cc1C(=O)N1CCN(c2ccccc2F)CC1
COc1cccc(-c2nc(S(=O)(=O)c3ccc(C)cc3)c(NCc3ccccc3)o2)c1
CCc1nn(CC(=O)N2CCN(c3ccc(Cl)cc3)CC2)c(=O)c2cc3occc3n12
O=c1cnc2cnc(Nc3ccccc3)nc2n1Cc1ccc(F)cc1
COc1cccc(-c2nnc3n(CCc4ccccc4)c(=O)c4ccccc4n23)c1O
COc1ccc(Br)cc1C1CC(=O)Nc2c1c(C)nn2-c1nc(C)cc(C)n1 (configuration not stated)
COc1cc(OC)c(NC(=O)N2CC3CCCN3c3ccccc32)cc1Cl (configuration not stated)
COc1ccc(NC(=O)CSc2nnc(-c3nnn(-c4ccc(F)cc4)c3C)o2)cc1
COc1ccccc1-n1c(-c2ccc(C)cc2)cn2c3c(=O)n(C)c(=O)n(C)c3nc12
CSc1nc(=O)c2c(n1C)NC(=O)CC2c1ccccc1OC(C)C (configuration not stated)
CC(=O)Nc1cc(C(=O)NCc2ccc(F)cc2Cl)ccc1Sc1ccc(Cl)cc1
Cc1c(C(=O)NCc2ccccc2Br)oc2ccc3c(c12)C(=O)CC(C)(C)O3
CCOc1ccc(OCC)c(NC(=O)c2c(C)nn(-c3ccccc3)c2-n2cccc2)c1
COc1ccc(S(=O)(=O)NCCSc2nnnn2-c2ccccc2)cc1
CCSc1nnc2c(n1)OC(c1ccc(OCC(=O)O)cc1)Nc1ccccc1-2 (configuration not stated)
Cc1c(Cl)cccc1NC(=O)CCS(=O)(=O)c1ccc2c(c1)oc(=O)n2C
CCOc1ccccc1NC(=O)Cn1c(=O)n(-c2cccc(C)c2)c(=O)c2c1c1cc(OC)ccc1n2C
COc1cc(C(=O)Nc2ccc(OCc3cc(=O)n4ccc(C)cc4n3)cc2)cc(OC)c1OC
COc1cccc(Cn2c(CNS(=O)(=O)c3ccc(Cl)s3)nc3cccnc32)c1
Cc1cc(Cl)ccc1OCC(=O)N(Cc1ccc(N(C)C)cc1)C1CCS(=O)(=O)C1 (configuration not stated)
Cn1nnnc1SCCCNCc1cccc(OCc2ccc(Cl)cc2)c1
CCOc1ccc(CNC(=O)c2ccc(CS(=O)c3ccccc3)o2)cc1 (configuration not stated)
COc1ccc(OC)c(NC(=O)CN2CCCN(Cc3cc(C)ccc3C)S2(=O)=O)c1
CC(=O)c1c(C)n(S(=O)(=O)c2ccc(Cl)cc2)c2ccc(NS(=O)(=O)c3ccc(Cl)cc3)cc12
CC(=O)OC1=C(C(C)=O)N(Cc2ccccc2)S(=O)(=O)c2ccccc21
Cc1cccc(C(C)C)c1NC(=O)C(NS(=O)(=O)c1cccc2nsnc12)c1ccccc1 (configuration not stated)
Cc1ccc(CCNC(=O)c2nnc(Cc3cccc(F)c3)o2)cc1
CCSc1ncc(Cl)c(C(=O)Nc2c(C(=O)c3ccccc3)oc3ccccc23)n1
CC(Sc1oc(-c2ccco2)nc1S(=O)(=O)c1ccc(Br)cc1)c1ccccc1 (configuration not stated)
COc1ccc(-c2nc3ccccc3o2)cc1NC(=O)c1cc([N+](=O)[O-])ccc1N1CCOCC1
CCc1nn(CC(=O)Nc2cccc(C)c2C)c(=O)c2cc3sccc3n12
Cc1c(Cl)cccc1NC(=O)C(=O)NCCc1csc2nc(-c3ccccc3F)nn12
CCOC(=O)c1c(N)n(-c2cccc(C)c2C)c2nc3ccccc3nc12
Cc1ccc2nc(COc3ccccc3NC(=O)Nc3ccc(F)c(Cl)c3)cc(=O)n2c1
Cc1nc2cnc(Nc3ccccc3)nc2n(C[C@H]2CCCO2)c1=O
COc1ccccc1CNC(=O)c1ccc(CS(=O)c2ccccc2Cl)o1 (configuration not stated)
Cc1ccc(C)c(N2CCN(C(c3ccccc3)c3nnc(-c4ccccc4)o3)CC2)c1 (configuration not stated)
COC(=O)c1cnc(N2CCN(c3ccccc3OC)CC2)c2ccccc12
COc1ccc(Cc2nc3ccc(C(=O)NCc4ccccc4C)cc3o2)cc1
Fc1ccccc1Oc1ncnc2c1oc1ccccc12
CCCCN(C)c1nnc(NC(=O)Nc2ccc(Br)c(C)c2)s1
Cc1ccc(C)c(N2CCN(C(=O)Cn3ncc4c(=O)oc5ccc(C)cc5c43)CC2)c1
Cc1ccc(NC(=O)Nc2sc3nc4n(c(=O)c3c2C)CCC(C)CC4)c(Cl)c1 (configuration not stated)
Cc1cccc(NC(=O)c2cc(S(=O)(=O)N3CCC4(CC3)OCCO4)ccc2F)c1
COc1ccccc1NC(=O)c1oc2ccccc2c1NC(=O)COc1ccccc1OC
O=S(=O)(c1ccc2nc(N3CCN(c4cccc(Cl)c4)CC3)ccc2c1)N1CCCCC1
COc1ccc(N2CCN(S(=O)(=O)c3ccc(-c4coc(C)n4)cc3)CC2)cc1
